The text below walks through data of PubChem BioAssay.

Values joined by “and” are separate entries in the source; they are usually repeats but may differ in a detail not shown here. Equal entries are not always repeated. More than one record can exist for a structure, and the calls need not agree. Active and inactive are the calls of the source. No stated cut-off is given here; in the data, active means fold change permeability below about 0.7 or above about 1.3; inactive means in between.

The nature of this assay: compounds altering in vitro BBB leakiness – cell-based, FITC-avidin fluorescence, HTS, primary screen (AID 1963498). Further: test concentration not given here. The following applies: brain endothelial barrier, actives lie on both sides.
Consider `C[N+]1(C)CCC(OC(=O)C(c2ccccc2)c2ccccc2)CC1`, for which the fold change permeability was 1.6 (active). For `Clc1ccc(CO/N=C(\Cn2ccnc2)c2ccc(Cl)cc2Cl)c(Cl)c1`, the fold change permeability is 1.6 (active). As to `CCCN(CCC)C1Cc2cc(OC)c(OC)cc2C1`, the fold change permeability is 0.8 (inactive). As to `N[C@@H](Cn1oc(=O)[nH]c1=O)C(=O)O`, the fold change permeability is 1.1 (inactive). Regarding `CCn1cc(C(=O)O)c(=O)c2ccc(C)nc21`, the fold change permeability is 0.9 (inactive).

As for `CCC1(c2ccc(N)cc2)CCC(=O)NC1=O` (stereo unspecified), the fold change permeability is 1 (inactive). Turning to `NCCc1c[nH]c2ccc(O)cc12`, the fold change permeability is 1 (inactive). On to `CCCN1CCC[C@@H]2Cc3nc(N)ncc3C[C@H]21`, for which the fold change permeability is 1.1 (inactive).

In the case of `CCOC(=O)c1ccc(-c2ccc(OC(=O)N(C)Cc3cccc(-c4ccncc4)c3)cc2)cc1`, the fold change permeability is 1.2 (inactive). For `C[N+]1(C)CCN(c2ccccc2)CC1`, the fold change permeability is 1.2 (inactive).

Turning to `CCCCCCCCCCCCCC(=O)O[C@@H]1[C@@H](C)[C@@]2(O)[C@@H](C=C(CO)C[C@]3(O)C(=O)C(C)=C[C@@H]23)[C@@H]2C(C)(C)[C@]12OC(C)=O`, the fold change permeability is 1.1 (inactive). Regarding `COC[C@H]1OC(=O)c2coc3c2[C@@]1(C)C1=C(C3=O)C2CCC(=O)[C@@]2(C)C[C@H]1OC(C)=O` (stereo partly specified), the fold change permeability is 1.7 (active). With `COc1cc(C(O)CN)ccc1O` (stereo unspecified) the figure was 0.9 (inactive).

In the case of `CC1OC(C[N+](C)(C)C)CC1O` (stereo unspecified), the fold change permeability is 0.9 (inactive). For the molecule `NC1CCc2cc(O)c(O)cc2C1` (stereo unspecified), the fold change permeability was 0.7 (active). Consider `O=[N+]([O-])c1cc(O)c(O)c([N+](=O)[O-])c1`, for which the fold change permeability is 1 (inactive).

In the case of `Cc1ccc(S(=O)(=O)N[C@@H](CCCCN)C(=O)CCl)cc1`, the fold change permeability is 1.4 (active).

For `CC(NC(C)(C)C)C(=O)c1cccc(Cl)c1` (stereo unspecified), the fold change permeability is 1 (inactive).

For the molecule `COc1ccc(Cc2nccc3cc(OC)c(OC)cc23)cc1OC`, the fold change permeability is 1.2 (inactive). `CC[C@@H](C(N)=O)N1CCCC1=O`: the fold change permeability was 0.9 (inactive).

For `CN1C2C=C(c3sccc3Br)CC1CC2` (stereo unspecified), the fold change permeability is 0.9 (inactive). `CC(C)N(CCC(C(N)=O)(c1ccccc1)c1ccccn1)C(C)C` (stereo unspecified): the fold change permeability is 0.9 (inactive) and 1.3 (active). Regarding `CC(N)Cc1c[nH]c2ccc(OCc3cccs3)cc12` (stereo unspecified), the fold change permeability is 1.3 (active). Turning to `C=CCN1CC[C@]23c4c5ccc(O)c4O[C@H]2C(=O)CC[C@@]3(O)[C@H]1C5`, the fold change permeability is 1 (inactive). The result for `O=C(O)CC[N+](=O)[O-]` reads 0.9 (inactive).

In the case of `C#C[C@]1(O)CC[C@H]2[C@@H]3CCC4=Cc5nc6nc7ccccc7n6cc5C[C@]4(C)[C@H]3CC[C@@]21C`, the fold change permeability was 1.8 (active). For the molecule `CN1CC[C@@]2(C)c3cc(OC(=O)Nc4ccccc4)ccc3N(C)[C@@H]12`, the fold change permeability was 1.4 (active). As to `NC(=O)CI`, the fold change permeability was 1.2 (inactive).

`NC(=O)COc1c(F)cc(SCCNS(=O)(=O)c2ccccc2)cc1F`: the fold change permeability was 0.9 (inactive). On to `COc1ccccc1N1CCNCC1`, for which the fold change permeability is 0.9 (inactive). As to `OCc1cnc[nH]1`, the fold change permeability was 1.1 (inactive). The result for `Cc1cccc(C)c1NC1=NCCCS1` reads 1.9 (active); that for `COc1ccc2[nH]cc(CCN)c2c1`, 0.8 (inactive).

Regarding `CN[C@@H]1C[C@@H](c2ccc(Cl)c(Cl)c2)c2ccccc21`, the fold change permeability is 1.2 (inactive). `CN[C@@H]1Cc2cccc3[nH]c(=O)n(c23)C1`: the fold change permeability is 0.8 (inactive). As for `c1ccc2sc(C3(N4CCCCC4)CCCCC3)cc2c1`, the fold change permeability is 1 (inactive).
